Assay outcomes: PubChem, The Scripps Research Institute Molecular Screening Center
MOR-DOR inv ag: inverse agonists of MOR-DOR heterodimerization, primary screen, cell-based, luminescence | Mu-type opioid receptor (Homo sapiens) + Delta-type opioid receptor (Homo sapiens), … | cell-based MOR-DOR heterodimer luminescence, inverse agonism | inhibition, % at 9.3 µM | 340,000 compounds, 0.21% hits | AID 504357, 2011; in the data active means inhibition above about 22%, passing the limit was not always enough;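 further: 0% = cells with DMSO and 100% = wells without cells with DMSO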
Target sequence (P35372 whole entry, looked up): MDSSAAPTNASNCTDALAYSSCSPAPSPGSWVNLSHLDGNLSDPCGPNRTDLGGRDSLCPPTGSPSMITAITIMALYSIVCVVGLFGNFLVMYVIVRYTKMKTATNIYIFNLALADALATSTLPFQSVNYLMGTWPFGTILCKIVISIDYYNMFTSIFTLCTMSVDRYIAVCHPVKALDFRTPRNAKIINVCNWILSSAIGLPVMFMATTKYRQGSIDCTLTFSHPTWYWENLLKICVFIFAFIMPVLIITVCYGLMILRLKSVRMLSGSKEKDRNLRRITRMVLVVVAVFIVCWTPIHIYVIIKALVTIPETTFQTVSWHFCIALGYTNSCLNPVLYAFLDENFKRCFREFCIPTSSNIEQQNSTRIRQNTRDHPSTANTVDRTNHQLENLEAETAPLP
Target sequence (P41143 whole entry, looked up): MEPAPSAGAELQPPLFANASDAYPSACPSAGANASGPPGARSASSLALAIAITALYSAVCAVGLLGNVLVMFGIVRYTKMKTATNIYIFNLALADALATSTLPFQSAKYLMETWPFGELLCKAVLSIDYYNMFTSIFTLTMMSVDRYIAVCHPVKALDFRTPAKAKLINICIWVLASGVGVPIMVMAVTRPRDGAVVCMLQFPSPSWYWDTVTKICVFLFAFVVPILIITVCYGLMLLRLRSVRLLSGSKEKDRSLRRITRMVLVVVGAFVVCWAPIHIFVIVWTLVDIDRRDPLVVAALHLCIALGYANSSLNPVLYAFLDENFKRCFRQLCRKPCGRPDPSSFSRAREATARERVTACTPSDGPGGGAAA
HTR5A inv ag: HTR5A inverse agonists in luminescence cell assay, primary screen, counter-screen for OPRM1-OPRD1 heterodimer inverse agonist project, full-deck HTS. HTR5A cell line, inverse agonism. AID 504634, 2011. 5-hydroxytryptamine receptor 5A (Homo sapiens), P47898. 340,000 compounds, 0.083% hits. inhibition, % at 9.3 µM; in the data active means inhibition mostly above about 23%, no sharp cut-off; inactive means mostly below about 18%;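 further: 0% = cells with DMSO and 100% = no-cell wells with DMSO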
HTR5A ag ctr: HTR5A agonists in luminescence cell assay, primary screen, counter-screen for OPRM1-OPRD1 heterodimer agonist project, full-deck HTS; cell-based; activation, % at 9.3 µM; AID 504692, 2011; 340,000 compounds, 0.61% hits; in the data active means activation mostly above about 9.5%, no sharp cut-off; inactive means mostly below about 7.6%;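 further: 0% = cells with vehicle only and 100% = reference agonist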
OPRM1-OPRD1 ag: agonists of OPRM1-OPRD1 heterodimerization, primary screen, cell-based, luminescence. Mu-type opioid receptor (Homo sapiens) + Delta-type opioid receptor (Homo sapiens), …. activation, % at 9.3 µM. cells. 340,000 compounds, 0.3% hits; in the data active means activation above about 18%;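 further: 0% = vehicle-treated cells and 100% = reference agonist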
* marks the source's active call; other numbers are inactive results. Shown are actives, neighbours in structure and some others; about 1.1% of the full set was active somewhere.

Cc1cc(C(=O)NN)c2cc(Br)ccc2n1 was read as MOR-DOR inv ag -4.4, HTR5A inv ag -41.1, HTR5A ag ctr 13.5* and OPRM1-OPRD1 ag 0.8.
`Cc1ccc(NC(=O)Cc2nc(-c3c[nH]c(C(=O)N4CCCC4)c3)cs2)c(C)c1` gave MOR-DOR inv ag 0.2, HTR5A inv ag -12.7, HTR5A ag ctr 5.1 and OPRM1-OPRD1 ag -0.1.
CCN1CCN(CCC(=O)Nc2cc(OC)cc(OC)c2)CC1 was read as MOR-DOR inv ag 12.4, HTR5A inv ag -33.8, HTR5A ag ctr 9.2* and OPRM1-OPRD1 ag -2.7.
Screening Brc1ccc(-c2csc(-c3c[nH]c4ccccc34)n2)cc1 returned MOR-DOR inv ag -1.4, HTR5A inv ag -2.4, HTR5A ag ctr 1.0 and OPRM1-OPRD1 ag 0.3.
Screening Cc1[nH]n2c(=O)c3c(nc2c1-c1ccc(Cl)cc1)CCC3 returned MOR-DOR inv ag 7.1, HTR5A inv ag -55.7, HTR5A ag ctr 19.8* and OPRM1-OPRD1 ag -1.3.
CC(=O)N(c1ccccc1)C(C(=O)c1ccccc1)c1ccccc1 (stereo not given) was read as MOR-DOR inv ag 2.9, HTR5A inv ag 3.4, HTR5A ag ctr -0.9 and OPRM1-OPRD1 ag -0.6.
For CCCCn1c(SCC(=O)Nc2sc3c(c2C(N)=O)CCC3)nnc1-c1ccccc1 the results were MOR-DOR inv ag -12.9, HTR5A inv ag -25.2, HTR5A ag ctr 13.6* and OPRM1-OPRD1 ag 2.2.
Screening COc1cc(/C=C2\SC(=S)N(CCC(=O)N3CCCCC3)C2=O)cc(OC)c1OC returned MOR-DOR inv ag -15.0, HTR5A inv ag -23.9, HTR5A ag ctr 4.2 and OPRM1-OPRD1 ag 2.4.
`Cc1ccc(C(=O)COC(=O)CNC(=O)Cc2ccccc2)cc1` gave MOR-DOR inv ag 19.1, HTR5A inv ag -19.3, HTR5A ag ctr 1.8 and OPRM1-OPRD1 ag -3.5.
For Cn1nnc(NC(=S)NC(=O)c2cccs2)n1 the results were MOR-DOR inv ag 30.6, HTR5A inv ag 21.2, HTR5A ag ctr -8.8 and OPRM1-OPRD1 ag -6.2.
CC[n+]1ccc(/C=C/c2ccc(N(C)C)cc2)c2ccccc21 was read as MOR-DOR inv ag 27.2, HTR5A inv ag 34.4*, HTR5A ag ctr -13.5 and OPRM1-OPRD1 ag -5.9.
Screening CCC(C)(C)NC(=O)C(c1cccc(OC)c1OC)N(C(=O)CCC(=O)Nc1cc(C)on1)C(C)C (stereo not given) returned MOR-DOR inv ag 15.4, HTR5A inv ag -18.7, HTR5A ag ctr -3.9 and OPRM1-OPRD1 ag -2.5.
`Nc1cc(=O)[nH]c2ncnn12` gave MOR-DOR inv ag 10.1, HTR5A inv ag -2.8, HTR5A ag ctr 0.7 and OPRM1-OPRD1 ag -2.3.
CCOC(=O)C1CCCN(C(=O)C2c3ccccc3Oc3ccccc32)C1 (stereo not given) was read as MOR-DOR inv ag 2.5, HTR5A inv ag 13.9, HTR5A ag ctr 12.3* and OPRM1-OPRD1 ag -0.5.
CCC1Nc2ncnc(N3CCN(c4ccccn4)CC3)c2N(Cc2ccc(Br)cc2)C1=O (stereo not given) was read as MOR-DOR inv ag 85.9*, HTR5A inv ag 80.5*, HTR5A ag ctr -28.8 and OPRM1-OPRD1 ag -15.4.
Screening O=C1NC[C@@H](c2ccccc2)OC(=O)[C@@H](Cc2ccc(F)cc2)C/C=C\C[C@@H]1CC(=O)N(CCO)Cc1ccccc1 returned MOR-DOR inv ag 37.1*, HTR5A inv ag 48.2*, HTR5A ag ctr -19.0 and OPRM1-OPRD1 ag -6.8.
Screening Cc1ccc(/C=N/Nc2ccnc3cc(Cl)ccc23)c(C)c1 returned MOR-DOR inv ag -129.5, HTR5A inv ag 6.5, HTR5A ag ctr -2.4 and OPRM1-OPRD1 ag 17.9.
Screening O=S(=O)(/N=C(/Nc1cccnc1)c1ccccc1)c1ccc(F)cc1F returned MOR-DOR inv ag 14.2, HTR5A inv ag -35.2, HTR5A ag ctr 14.1* and OPRM1-OPRD1 ag -3.6.
Screening COc1cc(N2CCC(O)CC2)ccc1Nc1nnc(Cl)c(Nc2ccccc2S(C)(=O)=O)n1 returned MOR-DOR inv ag 6.3, HTR5A inv ag 25.9*, HTR5A ag ctr -8.8 and OPRM1-OPRD1 ag -1.1.
`C/C(=C\c1ccccc1)CN1CCN(c2cccc(Cl)c2)CC1` gave MOR-DOR inv ag -4.6, HTR5A inv ag 0.8, HTR5A ag ctr -0.3 and OPRM1-OPRD1 ag 0.8.
`O=S(=O)(c1ccc2nc(-c3ccccc3)[nH]c2c1)N1CCN(c2ccc(Cl)cc2)CC1` gave MOR-DOR inv ag -22.2, HTR5A inv ag -11.0, HTR5A ag ctr 10.4* and OPRM1-OPRD1 ag 4.4.
Screening CCOc1ccc2oc(C(=O)Nc3ccc4c(c3)OCO4)c(C)c2c1 returned MOR-DOR inv ag -6.4, HTR5A inv ag -1.4, HTR5A ag ctr 0.6 and OPRM1-OPRD1 ag 1.1.
`CCC(=O)Nc1cccc(SC)c1` gave MOR-DOR inv ag -16.6, HTR5A inv ag 15.0, HTR5A ag ctr 12.7* and OPRM1-OPRD1 ag 2.7.
For Cc1ccc(N=Cc2cc(Cc3ccccc3Cl)cc([N+](=O)[O-])c2O)c(O)c1 the results were MOR-DOR inv ag -76.5, HTR5A inv ag -12.3, HTR5A ag ctr 11.7* and OPRM1-OPRD1 ag 10.6.
Screening O=C(CNC1CCCCCC1)c1cccs1 returned MOR-DOR inv ag 32.8*, HTR5A inv ag -17.0, HTR5A ag ctr 6.3 and OPRM1-OPRD1 ag -5.9.
`COc1ccccc1CNC(=O)CN(C)CC(=O)Nc1ccccc1Br` gave MOR-DOR inv ag 14.0, HTR5A inv ag 3.6, HTR5A ag ctr -0.9 and OPRM1-OPRD1 ag -2.9.
Cc1ccc(Nc2c(-c3ccccn3)nc3cccc(C)n23)cc1 was read as MOR-DOR inv ag 34.1*, HTR5A inv ag -3.1, HTR5A ag ctr -4.5 and OPRM1-OPRD1 ag -6.7.
O=C(NCc1ccco1)c1ccc(C(=O)NCc2ccco2)s1 was read as MOR-DOR inv ag 10.1, HTR5A inv ag -6.9, HTR5A ag ctr 10.4* and OPRM1-OPRD1 ag -1.8.
Screening O=C1c2ccccc2C(=O)N1CC1c2ccccc2CCN1C(=O)C1CCCCC1 (stereo not given) returned MOR-DOR inv ag -20.5, HTR5A inv ag -3.8, HTR5A ag ctr 1.4 and OPRM1-OPRD1 ag 3.3.
`CCCCCNC(=O)CSC1=N/C(=C\c2ccc(Cl)c(Cl)c2)C(=O)N1CC` gave MOR-DOR inv ag 12.3, HTR5A inv ag 4.4, HTR5A ag ctr -1.6 and OPRM1-OPRD1 ag -2.3.
For COc1cc(C#Cc2c(-c3cncn3C)n(C)c3ccc(-c4cnc(OC)nc4)cc23)cc(OC)c1 the results were MOR-DOR inv ag -5.2, HTR5A inv ag -44.1, HTR5A ag ctr 12.3* and OPRM1-OPRD1 ag 1.0.
`N#CC1=CC2CN(Cc3ccccc3)C1C1C(=O)N(c3ccccc3)C(=O)C21` (stereo not given) gave MOR-DOR inv ag -1.9, HTR5A inv ag 12.1, HTR5A ag ctr -3.1 and OPRM1-OPRD1 ag 0.4.
Screening O=C(NCc1ccccn1)c1ccc(Cn2c(=S)[nH]c3ccc(Br)cc3c2=O)cc1 returned MOR-DOR inv ag 1.5, HTR5A inv ag -10.4, HTR5A ag ctr 3.8 and OPRM1-OPRD1 ag -0.3.
S=C(Nc1ccc(Cl)c(Cl)c1)NC1CCN(Cc2ccccc2)CC1 was read as MOR-DOR inv ag -134.7, HTR5A inv ag -23.1, HTR5A ag ctr 12.2* and OPRM1-OPRD1 ag 23.2*.
